Source: ChEMBL document CHEMBL3988442, “University of Dundee, Small-Polar-MMV Screening Library” (2021)
Among all 48,000 compounds or so, about 13,000 (27%) showed an effect of 50% or more. This is one part of the list.

test system: Wolbachia pipientis; assay: Anti-Wolbachia Cell-Based Screen; format: functional; set-up: scale not given: in the data most compounds retested in dose-response had high values; conditions: 5 µM

| SMILES | Percent Effect [%] |
| --- | --- |
| Cc1ccc(NC(=O)NC(C)c2nc[nH]n2)cc1 (stereo unspecified) | -1.45 |
| O=C(O)c1cn(CC2CCCN(c3nc4ccccc4s3)C2)nn1 (stereo unspecified) | -26.21 |
| O=c1[nH]nc2c(S(=O)(=O)N3CCOCC3)cccn12 | 153.4 |
| COCc1nc(C(=O)N2CCN(Cc3cc(C)on3)CC2)cs1 | -18.23 |
| Cc1ccc(S(=O)(=O)NCc2[nH]ncc2Br)cc1C | -4.089 |
| Cc1ccc2[nH]c(=O)cc(C(=O)N[C@@H]3C[C@@H](CO)N(C)C3)c2c1 | 108.3 |
| O=C(NCCC(O)c1cccs1)c1ccco1 (stereo unspecified) | -4.816 |
| Cc1csc(N2CCN(C(=O)c3cc(C4CC4)[nH]n3)CC2)n1 | -15.84 |
| CCS(=O)(=O)N(C)C1CCN(C(=O)c2cc(C)cc(C)c2)CC1 | 4.174 |
| COCCOCCC(=O)N1CCC(c2ccccc2C)C1 (stereo unspecified) | -9.058 |
| COCc1ncn2c1CN(C(=O)Nc1cccc(OC)c1)CC2 | 106.3 |
| CN1C[C@@H](C(=O)NC(C)(C)C)[C@@]2(COc3ccc(F)cc3C2=O)C1 | 107.1 |
| Cc1cc(C(=O)N[C@H]2CN(CCC(N)=O)C[C@@H]2C2CC2)sc1C | 6.856 |
| CC(O)(CNC(=O)c1cccnc1-n1cccn1)c1ccsc1 (stereo unspecified) | 107.4 |
| O=C(Nc1cccnc1-n1cncn1)N(C1CCCC1)C1CC1 | -11.98 |
| O=C(O)C(F)(F)F.O=C1NC2(CCN(c3ncccn3)CC2)CC1c1cccnc1 (stereo unspecified) | -4.388 |
| CC(C)Oc1cc(N2CC[C@@H](N3CCOCC3)[C@H](O)C2)nc(N)n1 | -17.76 |
| Cc1nc2sccn2c1C(=O)N1CCc2c(nc(N(C)C)[nH]c2=O)C1 | 14.79 |
| Cc1nc(CN2CCCn3nc(CNC(=O)C4CCC4)cc3C2)co1 | -9.719 |
| Cn1ccnc1CN1CCC2(CC1)CCN(c1cncnc1)C2=O.O=C(O)C(F)(F)F | -20.08 |
| Cn1c2c(ccc1=O)CC(NC(=O)c1ccsc1)CC2 (stereo unspecified) | 116.4 |
| CC(C)CNc1nc(C(=O)/N=c2\[nH]nc(C(C)(C)C)s2)cs1 | 9.925 |
| CC(NC(=O)NCCCn1cncn1)c1ccccc1Cl (stereo unspecified) | -1.417 |
| COc1ccccc1-n1nc(C(C)C)nc1Cc1nnc(N)s1 | 123.2 |
| CC(C)(O)C1CCCN(C(=O)Nc2nc(-c3ccccc3)ns2)C1 (stereo unspecified) | -3.959 |
| Cc1ccc(C)c(C(=O)NC2CCC(N3C(=O)CCC3=O)CC2)c1 (stereo unspecified) | 7.383 |

| SMILES | Percent Effect [%] |
| --- | --- |
| O=C(NCCNc1cnccn1)N1CC=C(c2ccc(O)cc2)CC1 | -14.06 |
| COc1cc(CN2CCC(O)(c3ccc(C)cn3)CC2)cc(Cl)c1OC | -12.14 |
| CC(CO)CSc1ncnc2[nH]ncc12 (stereo unspecified) | 8.493 |
| Cn1cncc1-c1nnc([C@H]2CCN(Cc3cccnc3)C2)o1 | -10.77 |
| CC(=O)N1CCN(C2CCCCc3ccccc32)CC1 (stereo unspecified) | -7.249 |
| COc1c(C)cnc(CNC(=O)c2cnc3onc(C)c3c2)c1C | 104.5 |
| CN1CCC(N(C)CCC(=O)N2CCC(Oc3ccc(Cl)cc3)CC2)C1 (stereo unspecified) | -10.05 |
| Cc1cc(C)c(S(=O)(=O)Nc2c(C)noc2C)cc1C(=O)O | -6.139 |
| CCc1cc(CN(C)C(=O)C2CC(=O)N(c3cccc(O)c3)C2)on1 (stereo unspecified) | -10.41 |
| CCSc1ccccc1C(=O)NCCn1nc(-n2cncn2)ccc1=O | 112 |
| CC(NC(=O)c1cccc[n+]1[O-])c1ccc2c(c1)CCC(=O)N2 (stereo unspecified) | -1.39 |
| CCSCCN1CCCN(S(C)(=O)=O)CC1 | 101 |
| N#Cc1cccc(N2CCCC3(C2)CN(c2ncc(F)cn2)CCO3)n1.O=C(O)C(F)(F)F (stereo unspecified) | -18.06 |
| Cc1cc(CN2CCN(CC(O)c3ccccc3)CC2)no1 (stereo unspecified) | -10.98 |
| CC(C)(O)CN1CCC(=O)N(Cc2ccco2)Cc2cc(F)ccc21 | 108.3 |
| Cc1cc(C)n(CCC2CC(=O)Nc3cc4[nH]ncc4cc32)n1 (stereo unspecified) | 5.657 |
| O=S(=O)(C1CC1)N1CCc2ncnc(-c3ccsc3)c2CC1 | -15.04 |
| Cc1ccc(C2CN(Cc3cnc(-c4cccnc4)s3)CCO2)o1 (stereo unspecified) | 6.287 |
| CN(C)C(=O)C1CN(Cc2ccccn2)CCN(S(C)(=O)=O)C1 (stereo unspecified) | 88.48 |
| COCc1cc(N2C[C@@H](C)[C@](O)(C3CC3)C2)ncn1 | -1.024 |
| COCCN1CCC(CN(CC2CCCO2)C(=O)COC)CC1 (stereo unspecified) | -4.712 |
| CC(=O)N1CCN(c2cc(C3CN(C)CCO3)nc(C)n2)CC1 (stereo unspecified) | -11.29 |
| CC(NCC(=O)N1CCc2sccc2C1)c1ccccc1F (stereo unspecified) | 93.75 |
| O=C(N[C@@H]1CCCNC1)C1(Oc2ccc(Cl)cc2)CCNCC1 | -9.041 |
| CNc1cc(C)nc(N2C[C@H](C3CC3)[C@@H](N)C2)n1 | -22.96 |
